From PubChem
RXFP1 antag – antagonists of human relaxin receptor RXFP1; Q9HBX9; HEK293-RXFP1, relaxin-stimulated cAMP HTRF, 30 min; active compounds read low; activity change, negative = inhibition, % at 57.5 µM; 350,000 tested, 0.59% active; AID 1259400;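 active = activity change of -60% or lower, but not beyond a set lower limit; inconclusive = change between -60% and -40%, or beyond the set limit; inactive = change above -40%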
Target sequence (Q9HBX9 whole entry, looked up): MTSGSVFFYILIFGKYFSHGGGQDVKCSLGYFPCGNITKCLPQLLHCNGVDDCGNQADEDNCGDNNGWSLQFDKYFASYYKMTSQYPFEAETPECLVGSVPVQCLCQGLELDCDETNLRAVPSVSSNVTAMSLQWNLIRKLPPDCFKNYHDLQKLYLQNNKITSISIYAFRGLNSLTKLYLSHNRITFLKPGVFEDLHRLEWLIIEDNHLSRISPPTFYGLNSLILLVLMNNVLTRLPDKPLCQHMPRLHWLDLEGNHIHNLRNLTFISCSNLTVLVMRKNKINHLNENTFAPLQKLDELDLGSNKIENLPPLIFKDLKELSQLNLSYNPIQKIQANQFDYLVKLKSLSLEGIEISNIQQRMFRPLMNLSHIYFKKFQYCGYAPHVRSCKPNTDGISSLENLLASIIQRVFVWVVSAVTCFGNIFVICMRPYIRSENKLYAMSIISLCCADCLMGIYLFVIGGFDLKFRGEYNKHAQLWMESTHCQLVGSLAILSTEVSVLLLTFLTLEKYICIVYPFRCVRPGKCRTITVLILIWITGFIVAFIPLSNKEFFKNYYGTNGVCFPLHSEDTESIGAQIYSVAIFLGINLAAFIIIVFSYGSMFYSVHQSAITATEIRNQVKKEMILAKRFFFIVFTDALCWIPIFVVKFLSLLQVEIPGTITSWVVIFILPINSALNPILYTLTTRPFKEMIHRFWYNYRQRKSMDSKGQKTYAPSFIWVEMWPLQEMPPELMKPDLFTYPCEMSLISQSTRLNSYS
S-ASM inh – blocks human secretory acid sphingomyelinase | placental ASM, HMU-PC fluorogenic substrate, 60 min | 340,000 tested, 0.006% active | P17405 | Potency, µM (doses to about 57.5 µM), actives largely listed as inhibitors
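Human placenta-derived ASM enzyme was preincubated with compound for 10 minutes at room temperature, then given fluorogenic substrate HMU-PC0 (9 uM final) for 60 minutes at 37 °C; a pH 10 stop preceded fluorescence reading at Ex 386/Em 447 nm.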
gsp antag – antagonists of gsp mutant (McCune-Albright syndrome) | gsp-mutant cells, cAMP HTRF, 30 min | Potency, µM (top dose mostly 76.9 µM), usual class: inhibitors | 340,000 tested, 0.4% active; calls by dose curve; cell line not stated here;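 also: intracellular cAMP measured with PDE inhibitor Ro 20-1724 present during compound exposure; nearly all actives have a fitted effect of over 65% in size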
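Cells, 2000/well, grown 16–24 h in DMEM 10% FBS with 0.5 mg/ml G418, then compounds plus […] (300 uM addition stock), 30 min at 37C. cAMP read by HTRF (cAMP-d2 and anti-cAMP antibody-K in lysis buffer) after 30 min RT.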
RXFP1 agonist – RXFP1 (human) receptor agonism. Q9HBX9. HEK293T-RXFP1 cAMP TR-FRET, 30 min; response scale: percent of porcine relaxin response, buffer zero. Potency, µM (doses to about 57.5 µM), hits mostly activators. 370,000 tested, 0.3% active. AID 2676; also: nearly all actives have a fitted effect of over 60% in size
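HEK293T cells stably expressing RXFP1 were pretreated with the PDE4 inhibitor Ro 20174, exposed to compounds for 30 min at 37C, lysed, and cAMP was read by TR-FRET. Data normalized to buffer (basal) and 29 nM porcine relaxin (100%).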
gsp ag – agonists of gsp mutant (McCune-Albright syndrome) | Potency, µM (series often up to 76.9 µM), usual class: activators | gsp mutant cells, cAMP HTRF, 30 min | 340,000 tested, 0.13% active; active = well fitted activation curve with a large enough effect; inconclusive = small, poorly fitted or top-dose-only effect, or another doubt; inactive = no such curve, though single readings can be large or run the other way; cell line not stated here;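 also: phosphodiesterase inhibitor Ro 20-1724 added with compounds to block cAMP breakdown; nearly all actives have a fitted effect of over 60% in size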
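Cells in DMEM/10% FBS with G418 were pretreated with compounds in DMSO plus […] (300 uM stock) for 30 min at 37C. cAMP was measured by HTRF (cAMP-d2 plus anti-cAMP antibody-K) after 30 min at room temperature.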
Integrin act MD – integrin-mediated muscular dystrophy alleviation activation | alpha7betagal myoblasts, beta-gal FDG fluorescence, 48 h | Potency, µM (top dose mostly 38.3 µM), hits mostly activators | 350,000 tested, 0.064% active | AID 624291; also: nearly all actives have a fitted effect of over 60% in size
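Alpha7betagal+/- myoblasts (passage 13) were plated 16-24 hr, then exposed to compounds (1:260 dilution of DMSO stock) for 48 hours at 37C. After MPER lysis, β-galactosidase reporter activity was read as FDG fluorescence (ex 480/em 540) after 30 minutes.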
A number is an active result; - = inactive; ? = inconclusive; . = no result shown; [ ] = remark or other dose. Rows were chosen to be rich in hits. Some 1.1% of all compounds tested hit in one or more screens of this group. Unless noted, calls follow the shape of the dose curve; as a rule, active = well fitted curve in the direction sought with a large enough effect; inconclusive = small, poorly fitted or top-dose-only effect, or another doubt; inactive = no such curve, though single readings can be large; an effect the other way counts as inactive or inconclusive.

SMILES	RXFP1 antag	S-ASM inh	gsp antag	RXFP1 agonist	gsp ag	Integrin act MD
CNP(=O)(Oc1ccccc1)OC12CC3CC(CC(C3)C1)C2 (stereo unspecified)	-	-	-	-	?	10µM
O=C1NC(=O)N(Cc2ccc(F)cc2)C(=O)/C1=C/c1cccs1	-74	-	-	-	-[15.4 µM]	-
Cc1cc(C)n(CCOC(=O)C2C(C=C(Cl)Cl)C2(C)C)n1 (stereo unspecified)	-	-	-[15.4 µM]	-	-	-
O=c1[nH]c2ccccc2n1C1CCN(CCCC(c2ccc(F)cc2)c2ccc(F)cc2)CC1	-68	-	-	-	.	.
C[C@]12C/C(=C/O)C(=O)C[C@@H]1CC[C@@H]1[C@@H]2CC[C@@]2(C)[C@H]1CC[C@]2(C)O	-99	.	.	.	.	.
CCOC(=O)C1(CCc2ccccc2)CCN(Cc2cccc3cnccc23)CC1	-83	-	-	-	-[15.4 µM]	-
COc1ccc(C(=O)CN2CCCCC2)cc1	-	-	-	-	-	13µM
CN(C)CC(C(=O)Cc1ccccc1)c1ccccc1 (stereo unspecified)	-118	-	-	.	-	-
C=CCn1nc(C(=O)N2CCOCC2)cc1-c1sc(NC(=O)c2ccccc2)nc1C	-	.	.	.	22µM	-
O=C(NC(C(Cl)Cl)N1CCOCC1)c1ccccc1 (stereo unspecified)	-	-	-	-	-	-
O=c1oc2ccccc2c(O)c1C(CC(O)c1ccc(-c2ccc(Br)cc2)cc1)c1ccccc1 (stereo unspecified)	-64	.	.	.	.	.
C[C@@H]1CC2=CC(=O)CC[C@@H]2[C@H]2CC[C@@]3(C)[C@@H](CC[C@]3(C)O)[C@@H]21	-	.	.	.	.	.
C[C@H](CO)N1C[C@H](C)[C@@H](CN(C)Cc2ccc(-c3ccccc3)cc2)Oc2c(NC(=O)c3ccncc3)cccc2C1=O	.	-	32µM	.	.	-
O=C1Nc2ccccc2C1Cc1nc2ccccc2c(=O)n1-c1ccccc1 (stereo unspecified)	-	-	-	-	-	-
ClCCCN1CCN(c2cccc(Cl)c2)CC1	-	.	.	.	.	.
O=C(c1cc(-c2ccc(Cl)cc2)n(-c2ccc(Cl)cc2Cl)n1)N1CCOCC1	-	28µM	-	-	-	-
Cc1cccc(N2C(=O)NC(=O)/C(=C\c3cccn3-c3ccc(Cl)cc3)C2=O)c1	-71	-	-	-	-	-
CC1COC2(c3ccccc3Cl)c3cc(Cl)ccc3NC(=O)CN12 (stereo unspecified)	-	.	.	.	.	.
COc1cc(CC#N)cc(OC)c1OC	-	.	.	.	.	.
Cc1ccc(-n2c(O)c(/C=N/Nc3ccccc3)c(=O)[nH]c2=O)cc1C	-70	-	-	-	?	-
O=C(CNC(=O)c1cccc(Cl)c1)Nc1ccc(Br)cc1C(=O)c1ccccc1	-	-	40µM	-	-	-
CCN(CC)c1ccc(C=C2C(=O)NC(=S)NC2=O)cc1	?	-	-	-	-	-
Clc1ccc(C(c2ccc(Cl)cc2)C(Cl)(Cl)Cl)cc1	-72	.	.	.	.	.
O=C(CN1CCCCC1)c1ccc(F)cc1	-	-	-	-	-	-
CCOC(=O)C1(CCc2ccccc2)CCN(Cc2cccc3c2OCO3)CC1	?	-	-	-	-	-
SMILES	RXFP1 antag	S-ASM inh	gsp antag	RXFP1 agonist	gsp ag	Integrin act MD
Cc1cccc(N2C(=O)NC(=O)/C(=C\C=C\c3ccco3)C2=O)c1	-68	-	?	-	?	-
C=CCC1(C(C)CC)C(=O)NC(=O)NC1=O (stereo unspecified)	-	.	.	.	.	.
Cc1ccc2c(C)c3ccc4ccccc4c3c[n+]2c1	-	-	50µM	.	?	-
O=C1C(=O)c2ccccc2-c2ccccc21	.	-	18µM	-	.	.
C[C@]12CCC(=O)C=C1CCC1C2CC[C@@]2(C)C1CC[C@]2(C)O (stereo partly specified)	-	-	-	.	-	-
O=C(CCCCl)c1ccc(F)cc1	-	.	.	.	.	.
N[C@@H](Cc1ccc(Oc2cc(I)c(O)c(I)c2)c(I)c1)C(=O)O	-	.	.	.	.	.
CN(C)CCC=C1c2ccccc2CCc2ccccc21	-	-	20µM	-	.	.
O=C(c1cc([N+](=O)[O-])ccc1N1CCNCC1)N1CCOCC1	-	-	-	-	-	-
CCC1CC2CC3c4[nH]c5ccc(OC)cc5c4CCN(C2)C13 (stereo unspecified)	-	.	.	.	.	.
Cc1nn(C(C)(C)C)c(C)c1/C=N/OC(=O)Nc1ccc(Cl)c(Cl)c1	-	-	-	-	-	2.8µM
O=C(Cn1c(=S)[nH]c2ccccc2c1=O)N1CCC2(CC1)OCCO2	-	-	-	-	-	-
O=C(CCCCCn1c(=S)[nH]c2ccccc2c1=O)N1CCC2(CC1)OCCO2	-83	-	-	-	-	-
CNc1ccc2nc3ccccc3[n+](C)c2c1	-92	-	?	-	?	-
Cc1cc2c(cc(C(=O)N3CCC(C(=O)NC4CCCC4)CC3)n2Cc2c(F)cccc2Cl)o1	-	-	35µM	-	-	-
O=C(O)c1ccc(=O)[nH]c1	-	.	.	.	.	.
Nc1ccc(C2(c3ccc(N)cc3)c3ccccc3-c3ccccc32)cc1	-80	-	-	-	-[15.4 µM]	-
CN1C(=O)C(Cc2nc3ccccc3c(=O)n2-c2ccccc2)c2ccccc21 (stereo unspecified)	-	-	35µM	-	-	-
CCNC(C)Cc1ccc2c(c1)OCO2 (stereo unspecified)	-	.	.	.	.	.
CCC(=O)O[C@@H]1C=C2CCC3C(CCC4(C)C3CC[C@@H]4OC(=O)CC)C2CC1 (stereo partly specified)	-	.	.	.	.	.
COc1ccc(N/N=C/c2c(O)n(-c3ccc(C)c(C)c3)c(=O)[nH]c2=O)cc1	-	-	-	-	-	-
O=c1[nH]c(=S)n(C2CC2)c(O)c1C=NCc1ccc(F)cc1	-	-	-	25µM	-	-
C[C@@H]1CN([C@H](C)CO)C(=O)c2cc(NC(=O)Nc3ccc(C(F)(F)F)cc3)ccc2O[C@H]1CN(C)S(=O)(=O)c1cccs1	.	?	-	.	.	-
Oc1ccc(Cl)cc1	-	-	-	.	.	.
Cc1ccc(N2C(=O)NC(=O)/C(=C\C=C\c3ccco3)C2=O)cc1C	-70	.	-	-	-[15.4 µM]	-
CC(C)=CC1C(C(=O)OCN2C(=O)C3=C(CCCC3)C2=O)C1(C)C (stereo unspecified)	-95	.	.	.	.	.
CC(C)CN(CC(C)C)c1ccc(C=C2C(=O)NC(=S)NC2=O)cc1[N+](=O)[O-]	-63	-	?	-	-	-
CN1CCN(c2ccc([N+](=O)[O-])c3no[n+]([O-])c23)CC1	-87	-	?	-	-[15.4 µM]	-
CCOc1ccc(S(=O)(=O)Nc2cccc(C(=O)N3CCN(c4ccccn4)CC3)c2)cc1	-	.	.	.	-	-
